# Assay outcomes from PubChem.
# Shown are actives, neighbours in structure and some others; about 12% of the full set was active somewhere.
# KCC2 mod: KCC2 cotransporter modulators, thallium flux, primary screen, cell-based, HEK293 KCC2, FluoZin-2 fluorescence, MLSMR | Solute carrier family 12 member 5 (Homo sapiens), Q9H2X9 | KCC2 cells, thallium flux FluoZin-2 fluorescence | B-score of Tl+ flux slope (higher = more flux/activation; lower = inhibition) at 10 µM | 2.2% of 190,000 active | AID 1456, 2008;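 active = thallium flux slope and its plate-corrected score both differing from the plate sample mean at a set confidence after two filtering rounds, in either direction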;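 also: slope of fluorescence scaled to starting intensity during 10 to 20 s after thallium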
# Target sequence (Q9H2X9 whole entry, looked up): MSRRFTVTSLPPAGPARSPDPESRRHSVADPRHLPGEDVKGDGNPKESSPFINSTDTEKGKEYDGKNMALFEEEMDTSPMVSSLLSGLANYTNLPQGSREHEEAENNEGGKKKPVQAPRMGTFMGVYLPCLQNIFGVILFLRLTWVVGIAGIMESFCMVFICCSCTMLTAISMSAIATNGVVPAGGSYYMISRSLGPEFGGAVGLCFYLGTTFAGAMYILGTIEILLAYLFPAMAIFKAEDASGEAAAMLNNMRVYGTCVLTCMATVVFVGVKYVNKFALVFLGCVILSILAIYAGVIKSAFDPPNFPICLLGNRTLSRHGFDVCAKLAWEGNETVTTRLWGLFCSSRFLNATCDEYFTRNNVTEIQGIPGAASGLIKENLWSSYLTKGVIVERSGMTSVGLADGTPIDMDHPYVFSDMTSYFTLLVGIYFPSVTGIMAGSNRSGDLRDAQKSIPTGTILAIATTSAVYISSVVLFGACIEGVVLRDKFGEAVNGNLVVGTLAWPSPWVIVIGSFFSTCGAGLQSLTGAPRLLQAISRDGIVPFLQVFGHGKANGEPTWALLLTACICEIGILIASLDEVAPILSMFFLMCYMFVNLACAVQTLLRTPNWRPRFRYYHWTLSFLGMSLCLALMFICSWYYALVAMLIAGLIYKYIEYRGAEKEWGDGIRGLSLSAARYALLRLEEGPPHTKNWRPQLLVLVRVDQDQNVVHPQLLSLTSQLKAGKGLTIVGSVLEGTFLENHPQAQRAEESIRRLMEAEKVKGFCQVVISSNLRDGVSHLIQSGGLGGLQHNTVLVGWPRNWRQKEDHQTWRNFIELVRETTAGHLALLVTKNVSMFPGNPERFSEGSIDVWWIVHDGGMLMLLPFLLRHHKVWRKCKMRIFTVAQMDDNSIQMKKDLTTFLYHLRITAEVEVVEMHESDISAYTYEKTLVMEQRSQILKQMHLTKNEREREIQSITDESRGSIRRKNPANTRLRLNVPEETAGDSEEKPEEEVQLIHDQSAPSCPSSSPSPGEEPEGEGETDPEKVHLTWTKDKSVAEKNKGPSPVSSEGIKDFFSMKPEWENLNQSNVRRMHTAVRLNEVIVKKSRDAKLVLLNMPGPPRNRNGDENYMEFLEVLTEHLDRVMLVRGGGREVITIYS
# Lmaj promast: Leishmania major promastigote growth inhibition, primary screen. Leishmania major promastigotes, resazurin fluorescence viability. inhibition, % at 10 µM. 9% of 200,000 active; in the data active = inhibition above about 50%;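 also: promastigotes grown with compound for 44 hours at 28 °C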
# INS promoter inh: inhibitors of insulin promoter-driven GFP, primary screen, imaging, TRM-6 cells (human fetal islet line), eGFP reporter, cell count; reporter expression induced with tamoxifen; inhibition, % at 2 µM; 0.9% of 130,000 active; AID 1273, 2008;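 active = inhibition above the mean plus 3 SD, with well images judged a real hit on visual review, cut at about 60% in these data, passing the limit was not always enough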
# Ins promoter up: insulin promoter activators in MIN6 cells, imaging, high-content screening, mouse beta cells | MIN6 insulin promoter-GFP reporter; stronger effect = higher value | z-score at 5 µM | 0.3% of 190,000 active | AID 1625, 2009;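 active = z-score above 3 at 5 µM with at least 500 cells counted in the well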
# WT yeast gro inh: growth inhibition of WT strain, primary screen, mitochondrial fusion inhibitor project, WT and mutant strains, chemical genetic | mitochondrial fusion phenotypic screen | inhibition, % at 10 µM | 2.1% of 190,000 active; in the data active = inhibition above about 58%; tested in S. cerevisiae
# ROMK mod: ROMK potassium channel modulators, primary screen, cell-based, thallium flux, MLSMR library | ATP-sensitive inward rectifier potassium channel 1 (Homo sapiens), P48048 | Tet-inducible ROMK, thallium flux fluorescence; actives lie on both sides | B-score at 10 µM | 2% of 130,000 active;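 active = signal ratio slope over the read window, or its plate-corrected B-score, at least 3 SD from the plate mean, either direction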;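 also: B-score of the F/F0 ratio slope over 7 to 12 s after thallium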
# The depositor's hits bear a star; nt = no result shown.
SMILES,KCC2 mod,Lmaj promast,INS promoter inh,Ins promoter up,WT yeast gro inh,ROMK mod
CC(C(=O)O)N1C(=O)/C(=C/C=C/c2ccco2)SC1=S (stereo not drawn),0.0013,-8,-3,-0.53,-5,nt
CCN1CCN(c2nc(N)c([N+](=O)[O-])c(Nc3ccc(C)c(C)c3)n2)CC1,-0.092,60*,8,-0.27,33,-0.054
CC(=O)Cc1nsc(NC(=O)c2ccc(-c3ccccc3Cl)o2)n1,-0.99,-1,4,0.2,2,-0.53
CCOC(=O)C1CCN(C(=S)Nc2cc(C)ccc2C)CC1,-0.1,-4,nt,-0.55,5,nt
COc1ccc(NC(=S)NCCc2ccc(Cl)cc2)c(OC)c1,2,12,-30,0.58,67*,nt
COc1cc(/C=N/NC(=O)CCc2ccccc2)ccc1O,-0.2,4,-29,1.5,70*,nt
Nc1c(N2CCCC2)cc(Cl)c2nonc12,-0.85,86*,0,-0.24,-15,nt
CNC(=O)COC(=O)/C=C/c1ccc(F)cc1,nt,-7,-40,1.3,-9,0.72
O=C(O)c1ccc(S(=O)(=O)NC2CC2)cc1,0.31,nt,nt,-0.33,nt,nt
Cc1cccc(OCCN2CSC(=S)N(C)C2)c1,-0.24,100*,nt,-0.09,36,nt
Nc1ccc(Oc2ccc3nc(-c4ccccc4)c(-c4ccccc4)nc3c2)cc1,nt,66*,nt,-2.3,-115,0.52
O=C(Cc1ccccc1)N1CCN(C(=O)c2ccc([N+](=O)[O-])cc2)CC1,nt,-6,nt,0.58,-4,-0.069
COc1ccc2nnc(-c3ccc(C(F)(F)F)cc3)n2n1,-1.2,nt,nt,-0.39,nt,nt
CC1=CC(C)(C)N2C(=O)C3(C(C#N)=C(N)OC4=C3C(=O)CC(C)(C)C4)c3cccc1c32 (stereo not drawn),nt,0,nt,0.22,-2,0.047
O=C(OCC(=O)N1CCN(c2ccccc2)CC1)c1ccc2ncsc2c1,-1.6,-3,-15,0.18,3,nt
CCN(CC)S(=O)(=O)c1ccc2c(c1)c(=O)c(C(=O)NCc1cccs1)cn2C,0.31,19,-39,0.16,-2,0.46
Cc1cccc(NC(=O)[C@H](Cc2ccccc2)NC(=O)OCc2ccccc2)c1,-0.96,71*,-27,0.25,20,0.5
O=C(Nc1nccs1)Oc1ccccc1,-0.27,9,nt,0.31,-21,1.7
CCOC(=O)c1c(C)n(CC)c2ccc(OC(=O)c3ccc([N+](=O)[O-])cc3)cc12,0.064,-4,-14,-0.5,13,0.27
COc1ccc(-c2ccnc(SCC(=O)c3ccc(Br)cc3)n2)cc1,-0.64,-2,31,-0.37,18,nt
C=CCn1c(C)cc(C(=O)CSc2nc3ccccc3[nH]2)c1C,-1.6,70*,12,-2.3,37,nt
O=C(O)C1C(c2ccccc2)C(C(=O)Oc2ccc(O)cc2)C1c1ccccc1 (stereo not drawn),-0.98,1,nt,-0.08,7,nt
Cc1cccc(C2c3[nH]c4ccccc4c3CCN2Cc2cccn2-c2ncccn2)c1 (stereo not drawn),0.28,59*,nt,-1.6,8,-0.35
CCC(Sc1nc2ccc(N)cc2s1)C(=O)Nc1nccs1 (stereo not drawn),0.013,55*,0,nt,-3,-0.098
CCn1c2ccccc2c2cc(C3C(C#N)=C(C)NC(C)=C3C#N)ccc21,nt,0,-21,0.62,-6,0.093
SMILES,KCC2 mod,Lmaj promast,INS promoter inh,Ins promoter up,WT yeast gro inh,ROMK mod
COCCCNCCCCOc1cccc(Br)c1,-0.86,99*,35,-0.46,15,-0.72
C=CCN=c1scc(-c2ccccc2)n1/N=C/c1ccccn1,-4.1*,11,nt,-1.5,75*,0.39
CCN(CC)S(=O)(=O)c1ccc(OC)c(NC(=S)Nc2cc(C)ccc2C)c1,0.86,42,7,-0.16,6,-0.2
COc1ccccc1NC(=O)Nc1ccc(N2CCOCC2)cc1,0.5,4,nt,1.1,1,0.04
Cc1cccc(Cc2cnc(N3C(=N)SC(c4ccccc4)C3=O)s2)c1 (stereo not drawn),1.4,-2,18,0.34,26,0.0046
COc1ccc(N2CCN(CCCNC(=O)C3CCC(CNc4nc(=S)[nH]c5ccccc45)CC3)CC2)cc1 (stereo not drawn),-0.014,86*,nt,-0.03,-7,-0.0031
COc1ccc(-c2cc(-c3nnc(COC(=O)CC4CCCC4)o3)c3ccccc3n2)cc1OC,-0.39,1,23,-0.57,10,-0.18
CCNc1nc(SCCOc2ccc(Br)cc2)nc(N(C)C)n1,-0.07,58*,nt,-0.6,42,0.029
CCOc1cccc2sc(N(CCCN(C)C)C(=O)c3ccc(S(=O)(=O)N(C)c4ccccc4)cc3)nc12,-0.082,88*,7,-0.71,12,nt
COc1cc(Nc2nnc(C)s2)c(Cl)cc1Cl,-0.25,17,-26,0.42,5,nt
O=C(CSc1ccccn1)Nc1ccc(Cl)c([N+](=O)[O-])c1,-0.22,-2,nt,-1.3,0,-1.3
COc1ccc(-c2cc(C(F)(F)F)nc(N3CCN(C)CC3)n2)cc1OC,0.21,85*,0,-0.61,-4,nt
Cn1cc(SCC(=O)N2CCOCC2)c2ccccc21,-0.79,-5,nt,-0.34,0,nt
O=C(NCc1ccccc1)c1cccc(COc2cccc(Cl)c2)c1,0.52,2,nt,-0.47,67*,nt
COc1ccc(/C=C/C(=O)c2ccncc2)c2ccccc12,-3,98*,nt,0.74,11,-1.1
CN(c1ccc(C(=O)NCC2CCCO2)cc1)S(=O)(=O)c1ccccc1 (stereo not drawn),0.13,-3,-9,nt,9,0.74
CCOC(=O)N1CCC(N2CCN(S(=O)(=O)c3ccc(C)cc3)CC2)CC1,nt,85*,67*,-0.39,1,-0.048
Cc1ccccc1OCCCc1c(C)n[nH]c1C,-0.38,13,nt,nt,nt,0.097
CN(C)S(=O)(=O)c1ccc(C(=O)Nc2nnc(SCc3ccccc3)s2)cc1,-0.085,-5,28,0.29,2,0.048
O=C(NC(=S)Nc1nc2c(s1)CCCC2)c1ccc(C(=O)c2ccccc2)cc1,23*,76*,0,2.1,6,nt
COc1cc(/C=C2\SC(c3ccc(C)cc3)=NC2=O)ccc1O,nt,100*,0,0.41,-2,nt
Cc1ccccc1-n1c(-c2csc(C)c2C)n[nH]c1=S,2.4,-3,-6,0.17,24,nt
